Here are results for four compounds from PubChem BioAssay.

Experiment [1] is described as follows: Wnt pathway potentiators raising nuclear beta-catenin – imaging, WNT3A-conditioned medium, mouse C2C12, NPC library, primary screen (AID 1117326; in the data active = nuclear beta-catenin stimulation mostly above about 4.2%, no sharp cut-off; inactive = mostly below about 10%). Conditions: stronger effect = higher value.
The nature of experiment [2]: stimulators of insulin release from INS-1E, primary screen, cell-based, 5 mM glucose, NPC library (AID 1117329;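 active = compound raises insulin release from rat beta cells at 5 mM glucose, no numeric limit stated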). As to conditions: rat INS-1E insulin secretion, at 10 µM, stronger effect = higher value.
Experiment [3] can be described thus: growth inhibition of GSK3B-pretreated HCT116 cells – cell-based, CellTiter-Glo, 0.2 to 20 µM (AID 1117336;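 active = compounds lowering colon cancer cell viability after pretreatment blocking the GSK3B kinase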). Conditions: HCT116 viability after GSK3B inhibitor, at 20 µM, stronger effect = higher value.
The nature of experiment [4]: inhibition of endothelial tube formation, primary screen, imaging, VEGF stimulated, CD31 staining, tube area, NPC library (AID 1117340;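 active = compound that reduces growth-factor-driven endothelial tube area in a mixed cell culture, no cutoff stated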). As to conditions: VEGF-stimulated ADSC/ECFC co-culture, at 10 µM, stronger effect = higher value.
Experiment [5] in a line: GLP1 release stimulators, primary, NCI-H716, NPC library (AID 1117341;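 active = compound raises GLP1 secretion from the human gut endocrine cells, with no numeric limit stated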). As to conditions: NCI-H716 cells, at 10 µM, stronger effect = higher value.
Experiment [6] is described as follows: HCT116 colon cancer cell growth inhibition, primary screen, CellTiter-Glo luminescence, NPC library (AID 1117342;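 active = compounds that lower survival of HCT116 colon cancer cells in the luminescence readout, no numeric limit stated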). As to conditions: at 20 µM (top of the series).
Experiment [7] is described as follows: reduced SW480 viability measured with CellTiter-Glo, NPC library, primary (AID 1117343;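 active = compounds that lower viability of the colon cancer cells in the luminescence readout, with no numeric limit stated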). As to conditions: CellTiter-Glo luminescence; at 20 µM (top of the series).
Experiment [8] is described as follows: NPC library primary testing for decreased DLD-1 cell viability via CellTiter-Glo (AID 1117346;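 active = compounds that lower survival of DLD-1 colon cancer cells in the luminescence readout, no cutoff given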). Conditions: DLD-1 viability, CellTiter-Glo luminescence; at 20 µM (top of the series).
Experiment [9] deals with 6-phosphogluconate dehydrogenase, decarboxylating (Homo sapiens) (UniProt P52209). The experiment can be described thus: inhibition of human phosphogluconate dehydrogenase – biochemical, recombinant enzyme, NADPH absorbance, primary screen (AID 1159550;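 active = at least 20% inhibition of 6-phosphogluconate dehydrogenase activity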). As to conditions: recombinant 6PGD, NADPH absorbance 341 nm; at 10 µM; stronger effect = higher value.
Experiment [10] in a line: EMT-state selective cytotoxicity in co-culture – imaging, PC-3E GFP, TEM4-18 mCherry, primary screen (AID 1345086;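 active = compounds killing one labelled cell type while sparing the other, by normalised counts and ratio limits, not self-fluorescent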;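 for all read-outs here: cells exposed to compound for 72 h before imaging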;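 for red/green cell ratio (normalised): normalised mesenchymal count divided by normalised epithelial count so high means epithelial killing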). Conditions: PC-3E GFP / TEM4-18 mCherry co-culture, imaging cell counts, at 1 µM; for red/green cell ratio (normalised): actives lie on both sides, counts scaled to control wells, 1 = unselective.
Experiment [11] in a line: MELAS cybrid and Rieske KO viability enhancers – cell-based, MELAS cybrids, Rieske KO mouse fibroblasts, CellTiter-Glo, primary screen (AID 1508586;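 active = mean z-score across replicates of 1.96 or higher in either the MELAS or the Rieske mutant cell line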;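 note: z relative to plate mean and SD of compound and empty wells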). Conditions: low glucose.
For experiment [12], the target named is NAD(+) hydrolase SARM1 (Homo sapiens) (UniProt Q6SZW1). As to the kind of experiment: blocking NAD cleavage by SARM1 SAM-TIR – cell lysate, NAD-Glo luminescence (AID 1508614;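 active = compound whose remaining NAD level is above about 45 nM, limit read from the data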;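 note: higher remaining NAD means stronger inhibition of SARM1 NADase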). As to conditions: SAM-TIR HEK293T lysate NADase, at 1 µM, stronger effect = higher value.
The next experiment relates to F380Y. As to the kind of experiment: BK channel mutant inhibitors and activators – cell-based, U2OS BacMam, thallium flux, beta subunits, selectivity assay, profiling panel (AID 1259406).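 Note: initial slope of Thallos dye fluorescence rise after thallium is added; log ratio against the mean of 0.3% DMSO vehicle wells on the same plate.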 As to conditions: U2OS BacMam BK variants, at 30 µM.
Another experiment relates to F380Y/beta1. The experiment is described as above. Conditions: U2OS BacMam BK variants, at 30 µM.
The subject of another experiment is F380Y/beta2Delta. Described as above. As to conditions: U2OS BacMam BK variants, at 30 µM.
The subject of a further experiment is F380Y/beta4. The description is as above. Conditions: U2OS BacMam BK variants, at 30 µM.
Experiment [13] has as its target Calcium-activated potassium channel subunit alpha-1 (Homo sapiens) + Leucine-rich repeat-containing protein 26 (Homo sapiens) (UniProt Q12791+Q2I0M4). The description is as above. As to conditions: U2OS BacMam BK variants, F380Y/Slo1WT/gamma1, at 30 µM.
The test system of another experiment is R275C. The description is as above. Conditions: U2OS BacMam BK variants, at 30 µM.
Where [14] appears, read: measured here: epithelial PC-3E GFP cell survival.
Where [15] appears, read: measured here: mesenchymal TEM4-18 mCherry cell survival.
Where [16] appears, read: MELAS cybrid survival, CellTiter-Glo 48 h, stronger effect = higher value.
Setting [17] is: Rieske KO mouse fibroblast survival, CellTiter-Glo 72 h.

SMILES strings stand for the structures. Where “and” joins values, the source holds several entries; their conditions need not be identical. Equal values may be shown once. Calls of active or inactive are those of the source.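 Rule for the calls, unless noted: active = thallium flux through the channel raised or lowered by more than 3 SD from vehicle-only wells, actives on both sides; inactive = the rest.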

Chain of 6-phosphogluconate dehydrogenase, decarboxylating (Homo sapiens) (P52209 whole entry, looked up): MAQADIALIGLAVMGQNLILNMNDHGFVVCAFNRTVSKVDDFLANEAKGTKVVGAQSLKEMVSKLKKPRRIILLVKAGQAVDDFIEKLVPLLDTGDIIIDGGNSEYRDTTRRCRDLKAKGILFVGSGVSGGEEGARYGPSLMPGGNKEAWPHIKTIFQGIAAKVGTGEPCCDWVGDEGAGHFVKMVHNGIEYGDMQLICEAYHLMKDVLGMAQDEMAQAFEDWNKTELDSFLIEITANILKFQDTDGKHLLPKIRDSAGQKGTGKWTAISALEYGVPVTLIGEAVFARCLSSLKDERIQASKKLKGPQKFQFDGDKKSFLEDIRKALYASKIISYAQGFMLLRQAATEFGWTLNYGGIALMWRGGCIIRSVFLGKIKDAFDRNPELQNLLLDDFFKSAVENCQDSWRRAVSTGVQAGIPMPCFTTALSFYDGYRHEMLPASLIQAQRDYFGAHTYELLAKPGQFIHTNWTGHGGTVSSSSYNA
Chain of Calcium-activated potassium channel subunit alpha-1 (Homo sapiens) + Leucine-rich repeat-containing protein 26 (Homo sapiens) (Q2I0M4 whole entry, looked up, one chain of several): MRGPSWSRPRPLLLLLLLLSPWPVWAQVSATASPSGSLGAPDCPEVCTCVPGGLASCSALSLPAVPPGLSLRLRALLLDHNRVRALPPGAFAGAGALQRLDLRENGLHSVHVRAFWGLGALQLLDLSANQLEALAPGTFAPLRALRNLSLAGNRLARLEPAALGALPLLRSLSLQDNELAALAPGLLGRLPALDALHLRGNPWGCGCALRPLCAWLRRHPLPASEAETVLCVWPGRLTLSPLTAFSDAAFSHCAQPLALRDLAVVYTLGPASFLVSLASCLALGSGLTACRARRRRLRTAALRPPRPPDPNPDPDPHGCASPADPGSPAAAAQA
Chain of NAD(+) hydrolase SARM1 (Homo sapiens) (Q6SZW1 whole entry, looked up): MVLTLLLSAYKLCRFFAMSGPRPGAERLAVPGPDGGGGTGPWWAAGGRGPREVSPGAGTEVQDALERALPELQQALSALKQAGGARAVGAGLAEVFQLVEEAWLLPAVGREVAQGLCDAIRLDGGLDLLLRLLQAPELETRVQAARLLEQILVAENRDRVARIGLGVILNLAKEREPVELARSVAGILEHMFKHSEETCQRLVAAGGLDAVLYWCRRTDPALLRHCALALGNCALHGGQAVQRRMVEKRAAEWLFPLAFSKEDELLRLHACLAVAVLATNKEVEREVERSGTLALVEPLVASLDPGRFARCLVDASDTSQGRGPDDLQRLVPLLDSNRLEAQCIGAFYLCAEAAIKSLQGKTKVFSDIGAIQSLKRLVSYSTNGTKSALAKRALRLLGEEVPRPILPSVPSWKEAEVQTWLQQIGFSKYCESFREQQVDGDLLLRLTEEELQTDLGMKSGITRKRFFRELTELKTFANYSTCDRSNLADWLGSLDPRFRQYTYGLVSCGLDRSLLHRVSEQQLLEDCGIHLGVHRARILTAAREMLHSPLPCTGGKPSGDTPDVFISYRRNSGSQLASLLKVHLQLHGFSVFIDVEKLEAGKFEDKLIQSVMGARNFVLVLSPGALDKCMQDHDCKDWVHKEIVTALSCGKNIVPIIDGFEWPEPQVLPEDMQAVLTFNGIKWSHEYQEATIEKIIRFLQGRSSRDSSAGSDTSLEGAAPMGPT

For `O=C(C1CCCCC1)N1CC(=O)N2CCc3ccccc3C2C1` (stereo not drawn), the nuclear beta-catenin stimulation is -0.4% (inactive) in experiment [1] (at 10 µM) and -1.1% in [1] (stimulation, at 2 µM). The insulin secretion stimulation in [2] was 2.5% (inactive). In addition, the viability decrease in experiment [3] was -3.8% (inactive). The tube area decrease in experiment [4] was -2.6% (inactive). In addition, the GLP1 secretion stimulation in experiment [5] is -2.7% (inactive). Moreover, the inhibition of viability in experiment [6] is -11.5% (inactive). Besides, the viability decrease (inhibition) was 19.5% (inactive) in experiment [7] and -16.7% (inactive) in experiment [8]. In experiment [9], the inhibition is -0.949% (inactive). Moreover, the red/green cell ratio (normalised) in experiment [10] is 1.48 (inactive). The normalised cell number in experiment [10] (setting [14]) was 0.96; in experiment [10] (setting [15]), 1.42. Besides, the z-score was -0.396 (inactive) and 0.0285 (inactive) and 0.65 (inactive) in experiment [11] (setting [16]); -0.176 and 0.00765 and 0.589 in experiment [11] (setting [17]). The remaining NAD in [12] was 10 nM (inactive). In addition, the log fold change Tl+ flux in the experiment on F380Y was 0.0282 (inactive); with F380Y/beta1 it was 0.027 (inactive); in the experiment on F380Y/beta2Delta it was 0.0335 (inactive); in the experiment on F380Y/beta4, 0.0341 (inactive); in [13], -0.00263 (inactive); in the experiment on R275C, -0.0164 (inactive).
With `CCc1cc(C(N)=S)ccn1`, the nuclear beta-catenin stimulation is 0.1% (inactive) in experiment [1] (at 10 µM) and 0.5% in experiment [1] (stimulation, at 2 µM). Also, the insulin secretion stimulation in [2] was 1% (inactive). Further, in [3], the viability decrease was -19.3% (inactive). Further, the tube area decrease in experiment [4] is 2.7% (inactive). Moreover, the GLP1 secretion stimulation in experiment [5] is -4% (inactive). The inhibition of viability in experiment [6] was -7.9% (inactive). Further, the viability decrease (inhibition) in experiment [7] is 6.3% (inactive); in experiment [8], -11% (inactive). For the same compound, the inhibition in experiment [9] was 11% (inactive). Besides, the red/green cell ratio (normalised) in experiment [10] was 0.96 (inactive). Moreover, the normalised cell number in experiment [10] (setting [14]) was 1.01; in experiment [10] (setting [15]), 0.97. For the same compound, the z-score was 0.0369 (inactive) and 0.0584 (inactive) in [11] (setting [16]); 0.0377 and 0.257 in experiment [11] (setting [17]). For the same compound, the remaining NAD in experiment [12] was 10 nM (inactive). For the same compound, the log fold change Tl+ flux with F380Y is 0.0115 (inactive); in the experiment on F380Y/beta1, 0.0016 (inactive); with F380Y/beta2Delta, -0.0262 (inactive); with F380Y/beta4, 0.0197 (inactive); in [13], 0.00124 (inactive); in the experiment with R275C, 0.0202 (inactive).
With `O=C(O)c1cc(=O)c2c(OCC(O)COc3cccc4oc(C(=O)O)cc(=O)c34)cccc2o1`, the nuclear beta-catenin stimulation in [1] (at 10 µM) was -1.8% (inactive); in experiment [1] (stimulation, at 2 µM), 1.3%. For the same compound, in experiment [2], the insulin secretion stimulation is 1.6% (inactive). Moreover, the viability decrease in experiment [3] is -32.8% (inactive). Also, in experiment [4], the tube area decrease is -2.5% (inactive). In addition, the GLP1 secretion stimulation in experiment [5] was -0.5% (inactive). Moreover, in [6], the inhibition of viability is 2.4% (inactive). Moreover, the viability decrease (inhibition) in experiment [7] was 19.3% (inactive); in experiment [8], -7.8% (inactive). In [9], the inhibition was 10.5% (inactive). Besides, in experiment [10], the red/green cell ratio (normalised) was 1.26 (inactive). Besides, the normalised cell number in [10] (setting [14]) is 1.29; in [10] (setting [15]), 1.63. Moreover, the z-score in experiment [11] (setting [16]) is 0.0651 (inactive) and -0.552 (inactive); in experiment [11] (setting [17]), 0.522 and -0.245. Besides, the remaining NAD in experiment [12] is 10 nM (inactive). For the same compound, the log fold change Tl+ flux in the experiment with F380Y was -0.0252 (inactive); in the experiment with F380Y/beta1 it was -0.0414 (inactive); in the experiment with F380Y/beta2Delta, -0.0103 (inactive); in the experiment with F380Y/beta4, -0.0657 (inactive); in [13] it was -0.0248 (inactive); in the experiment with R275C, -0.0035 (inactive).
In the case of `CCN(Cc1ccncc1)C(=O)C(CO)c1ccccc1` (stereo not drawn), the nuclear beta-catenin stimulation in [1] (at 10 µM) was 0.5% (inactive); in experiment [1] (stimulation, at 2 µM), -1.9%. Besides, in [2], the insulin secretion stimulation was 1.6% (inactive). Moreover, the viability decrease in [3] was 11.6% (inactive). In addition, the tube area decrease in [4] was 7.1% (inactive). Further, the GLP1 secretion stimulation in experiment [5] is 0.1% (inactive). The inhibition of viability in experiment [6] is 14.3% (inactive). For the same compound, the viability decrease (inhibition) is 12% (inactive) in experiment [7] and 3.8% (inactive) in experiment [8]. The inhibition in experiment [9] is -16.3% (inactive). In addition, the red/green cell ratio (normalised) in experiment [10] is 1.08 (inactive). Further, the normalised cell number in experiment [10] (setting [14]) was 1.08; in experiment [10] (setting [15]), 1.16. Moreover, the z-score in experiment [11] (setting [16]) is 0.0477 (inactive) and 0.409 (inactive) and -0.211 (inactive); in [11] (setting [17]), 0.0479 and 0.424 and 0.901. Further, the remaining NAD in experiment [12] is 10 nM (inactive). For the same compound, the log fold change Tl+ flux with F380Y is 0.0305 (inactive); with F380Y/beta1 it was -0.00694 (inactive); in the experiment with F380Y/beta2Delta, -0.0245 (inactive); in the experiment with F380Y/beta4, -0.0208 (inactive); in experiment [13], 0.00211 (inactive); in the experiment with R275C, -0.035 (inactive).
